Measurements from PubChem BioAssay (Tox21).
Where “and” joins values, the source holds several entries; their conditions need not be identical. Equal entries are not always repeated. Inconclusive results are not listed. A call without a number means that no potency is given here. A structure can be active in one record and inactive in another. Calls of active or inactive are those of the source. Calls follow the shape of the dose curve; as a rule, active = well fitted inhibition curve with a large enough effect in the signal ratio in the repeat runs (not every such curve was filed as active); inconclusive = weak or mixed curves, or effect the other way; inactive = no such curve, though single readings can be large or run the other way; the % refers to the signal ratio.

Each compound was assayed against Estrogen receptor beta (Homo sapiens) (UniProt Q92731) (assay: qHTS assay to identify small molecule antagonists of the estrogen receptor beta (ER-beta) signaling pathway (AID 1259378)). Details: ER-beta-UAS-bla HEK293T, beta-lactamase FRET ratio, 16 h; series mostly up to 92.4 µM.
Chain of Estrogen receptor beta (Homo sapiens) (Q92731 whole entry, looked up): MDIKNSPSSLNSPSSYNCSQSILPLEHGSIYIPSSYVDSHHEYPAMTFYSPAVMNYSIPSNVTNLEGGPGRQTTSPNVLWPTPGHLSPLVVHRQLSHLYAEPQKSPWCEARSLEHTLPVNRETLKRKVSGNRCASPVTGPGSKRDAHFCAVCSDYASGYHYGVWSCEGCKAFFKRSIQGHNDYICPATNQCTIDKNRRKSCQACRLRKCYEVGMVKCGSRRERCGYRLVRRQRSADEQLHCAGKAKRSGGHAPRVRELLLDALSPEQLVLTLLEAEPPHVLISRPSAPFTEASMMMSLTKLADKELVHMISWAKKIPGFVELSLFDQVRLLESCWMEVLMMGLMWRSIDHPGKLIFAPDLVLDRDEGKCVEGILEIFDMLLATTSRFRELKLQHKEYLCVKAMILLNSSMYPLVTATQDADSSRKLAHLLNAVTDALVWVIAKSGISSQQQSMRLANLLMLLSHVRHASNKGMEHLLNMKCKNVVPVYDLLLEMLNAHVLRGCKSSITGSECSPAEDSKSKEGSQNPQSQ
From the text: National Center for Advancing Translational Sciences [NCATS]
NIH Chemical Genomics Center [NCGC]
U.S. Environmental Protection Agency [EPA]
National Institutes of Environmental Health Sciences [NIEHS]
National Toxicology Program [NTP]
U.S. Food and Drug Administration [FDA]
Estrogen receptor (ER), a nuclear hormone receptor, plays an important role in development, metabolic homeostasis and reproduction. Two subtypes of ER, ER-alpha and ER-beta, have similar expression patterns with some uniqueness in both types. Endocrine disrupting chemicals (EDCs) and their interactions with steroid hormone receptors like ER causes disruption of normal endocrine function. To identify the compounds that inhibit ER signaling, an ER-beta-UAS-bla GripTite cell line (Life Technologies, Madison, WI, USA) containing a beta-lactamase reporter gene under the control of an UAS response element was used to screen Tox21 10K compound library.
Tox21 Assay Protocol Summary:
ER-beta-UAS-bla HEK293T cells were dispensed at 2,000 cells/4 uL of assay medium containing 2% charcoal stripped FBS per well into black wall/clear-bottom 1536-well plates using a Multidrop Combi (ThermoFisher Scientific, Waltham, MA) dispenser. After the assay plates were incubated at a 37C and 5% CO2 for 6 hr, 23 nL of compounds dissolved in DMSO, positive controls or DMSO only was transferred to the assay plate by a Pintool station (Kalypsys, San Diego, CA), followed by addition of 1 uL (1nM as final concentration) of 17-beta-estradiol (E2) in assay medium using a BioRAPTR FRD (Flying Reagent Dispenser, Aurora Discovery, San Diego, CA). The plates were incubated at 37C and 5% CO2 for 16 hr. Then 1 uL of LiveBLAzerTM B/G FRET substrate was added using a Flying Reagent Dispenser, the plates were incubated at room temperature for 2 hours, and fluorescence intensity was measured by an Envision plate reader (PerkinElmer, Shelton, CT).
Potency is read from the fitted curve at half-maximal effect.

Question: `CCCCCCCC(=O)OCC(COC(=O)CCCCCCC)OC(=O)CCCCCCC` was tested. Which Potency did it give?
Answer: Its Potency is “inactive”.

Question: Which Potency does the source give for `C=C(C)C(=O)OCC(C)O` (stereo not drawn) here?
Answer: Its Potency is “inactive”.

Question: With `CC1(C)O[C@@H]2C[C@H]3[C@@H]4CCC5=CC(=O)C=C[C@]5(C)[C@@]4(F)[C@@H](O)C[C@]3(C)[C@]2(C(=O)CO)O1` as the compound, how does the Potency read?
Answer: Its Potency is “inactive”.

Question: `C1CCC(C(CC2CCCCN2)C2CCCCC2)CC1` (stereo not drawn) was tested. Which Potency did it give?
Answer: Its Potency is 18.8 µM (active).

Question: Which Potency does the source give for `Nc1ccc(S(N)(=O)=O)cc1` here?
Answer: The Potency was “inactive”.

Question: Which Potency does the source give for `OC[C@H]1O[C@H](O[C@]2(CCl)O[C@H](CCl)[C@@H](O)[C@@H]2O)[C@H](O)[C@@H](O)[C@H]1Cl` here?
Answer: Its Potency is “inactive”.

Question: `O=S1(=O)OC(c2ccc(O)cc2)(c2ccc(O)cc2)c2ccccc21` was tested. Which Potency did it give?
Answer: The Potency was “inactive”.

Question: `O=c1[nH]cc(F)c(=O)[nH]1` was tested. Which Potency did it give?
Answer: The Potency was “inactive”.

Question: For `O=C(O)CC(O)C(=O)O` (stereo not drawn), which Potency is on record?
Answer: The Potency was “inactive”.

Question: Which Potency does the source give for `C1=CC2C3C=CC(C3)C2C1` (stereo not drawn) here?
Answer: The Potency was “inactive”.

Question: `CN(C)CCOC(c1ccccc1)c1ccccc1` was tested. Which Potency did it give?
Answer: The Potency was “inactive”.

Question: How did the Potency turn out when `COc1ccc(C(Cl)=C(c2ccc(OC)cc2)c2ccc(OC)cc2)cc1` was run?
Answer: The Potency was 433 nM (active) and 668 nM (active).

Question: How did the Potency turn out when `C/C=C/C=C/C(=O)O` was run?
Answer: Its Potency is “inactive”.

Question: `NC1CCCCC1` was tested. Which Potency did it give?
Answer: Its Potency is “inactive”.

Question: For `NS(=O)(=O)O`, which Potency is on record?
Answer: Its Potency is “inactive”.

Question: For `Nc1c2c(nc3ccccc13)CCCC2`, which Potency is on record?
Answer: The Potency was “inactive”.

Question: With `CCCCOC(=O)c1ccc(O)cc1` as the compound, how does the Potency read?
Answer: The Potency was 19.3 µM (active).

Question: `CC(C)C(=O)Nc1ccc([N+](=O)[O-])c(C(F)(F)F)c1` was tested. Which Potency did it give?
Answer: The Potency was 54.5 µM (active) and inactive.

Question: For `CC(C)NCC(O)c1ccc(O)c(O)c1` (stereo not drawn), which Potency is on record?
Answer: The Potency was “inactive”.

Question: Which Potency does the source give for `NC(=O)c1cccnc1` here?
Answer: Its Potency is “inactive”.

Question: `CN(C)CCOC(C)(c1ccccc1)c1ccccn1` (stereo not drawn) was tested. Which Potency did it give?
Answer: The Potency was “inactive”.

Question: Which Potency does the source give for `CNNCc1ccc(C(=O)NC(C)C)cc1` here?
Answer: Its Potency is “inactive”.

Question: `O=CC(=O)c1ccccc1` was tested. Which Potency did it give?
Answer: Its Potency is “inactive”.

Question: How did the Potency turn out when `CCOc1ccc(NC(C)=O)cc1` was run?
Answer: Its Potency is “inactive”.

Question: How did the Potency turn out when `Cc1cn([C@H]2C=C[C@@H](CO)O2)c(=O)[nH]c1=O` was run?
Answer: Its Potency is “inactive”.

Question: With `CCN(CC)C(=O)c1cccc(C)c1` as the compound, how does the Potency read?
Answer: The Potency was “inactive”.

Question: For `NS(=O)(=O)c1cc2c(cc1Cl)NCNS2(=O)=O`, which Potency is on record?
Answer: Its Potency is “inactive”.

Question: With `Cc1c(C(=O)O)c(O)cc2c1C(=O)c1c(O)c([C@@H]3O[C@H](CO)[C@@H](O)[C@H](O)[C@H]3O)c(O)c(O)c1C2=O` as the compound, how does the Potency read?
Answer: Its Potency is “inactive”.
